Laboratory results: ChEMBL document CHEMBL3988442, “University of Dundee, Small-Polar-MMV Screening Library” (2021)
The whole screen tested about 48,000 compounds, of which about 13,000 (27%) showed an effect of 50% or more. The list shows a part of the results.

These compounds were tested on Wolbachia pipientis (assay: Anti-Wolbachia Cell-Based Screen). Conditions: 5 µM.
Type: functional
Set-up: scale not given: in the data most compounds retested in dose-response had high values

SMILES | Percent Effect [%]
CCCNC1(c2ccc(Cl)cc2)CCOCC1 | -6.475
Cc1noc(C)c1CN1CCCC2(C1)CN(c1nncs1)CCO2 (centres undefined) | -8.738
Cc1cccc(CN2CC3C[C@]3(NC(=O)c3cccc(F)c3)C2)n1.O=C(O)C(F)(F)F (some centres undefined) | -4.676
CN(CCOCC1CC1)C(=O)Nc1ccc(C#N)c(Cl)c1 | 80.92
COc1ccc2c(c1)C1(CCNCC1)CC2NC1CC1.Cl.Cl (centres undefined) | 123.6
O=S1(=O)C[C@@H]2[C@H](C1)N(Cc1ccoc1)CCN2Cc1ccncc1 | -1.69
CC(C)N(C)C(=O)C1CCC2(CCNCC2)O1.Cl (centres undefined) | -5.93
Cc1cc(N(C)C)nc(C2CCCNC2)n1.Cl (centres undefined) | 130.2
CN1CCOC(CN(C(=O)CN2CCCC2=O)c2nccs2)C1 (centres undefined) | 101.5
O=C1NC[C@H]2CN(C3CCOCC3)CCN12 | -8.801
Cc1noc(C)c1CN1CCOCC12CCN(c1nccs1)CC2.O=C(O)C(F)(F)F | 98.18
CN(C)CCN1CCCC12CCCN(C(=O)c1cccnc1)C2.O=C(O)C(F)(F)F.O=C(O)C(F)(F)F (centres undefined) | 118
CC(C)N1CCO[C@H]2CN(C(=O)Cc3ccsc3)C[C@H]21.O=C(O)C(F)(F)F | 16.26
CN(C)C(=O)CN1CCN(c2ncccn2)[C@@H]2CS(=O)(=O)C[C@@H]21 | -3.142
COCC1CC2(CCN(c3cc(OC)ncn3)CC2)CN1C(C)C.O=C(O)C(F)(F)F (centres undefined) | 103.7
CC(C)(C)n1cc(C(=O)NCCN2CCOCC2)c2cccnc21 | 135
CC(C)N1CCN(C)C2(CCN(C(=O)c3ccnnc3)CC2)C1=O | -6.646
Cc1cccc(CN2CC[C@@H]3[C@@H]2CCN3C(=O)Cc2cccs2)n1.O=C(O)C(F)(F)F.O=C(O)C(F)(F)F | 101.6
CNC(=O)CN1CCO[C@H]2CN(C(=O)c3ccncc3F)C[C@H]21.O=C(O)C(F)(F)F | -18.06
CN(Cc1nc(C2CC2)no1)C(=O)CN1CC(c2ccccc2)CC1=O (centres undefined) | -16.31
CC(C)[C@@H]1CN(C(=O)C2(c3ccccc3)CCN(C)CC2)C[C@H]1N(C)C | -1.656

SMILES | Percent Effect [%]
Cc1ccc(CN2CC[C@@H]3[C@H]2CCC(=O)N3Cc2ccncc2)s1.O=C(O)C(F)(F)F.O=C(O)C(F)(F)F | 13.87
O=C(O)C(F)(F)F.O=C(O)C(F)(F)F.c1ccc(OCC2C[C@@H]3[C@@H](C2)OCCN3Cc2ccoc2)nc1 (some centres undefined) | 92.52
CNc1nccnc1C1CCN(C(C)C)CC1 | 92.81
CCCN1CCN(C(=O)Cc2nc(-c3ccco3)oc2C)CC1 | 1.326
COCCN1CCN(Cc2ccco2)Cc2ccc(C)nc21.O=C(O)C(F)(F)F.O=C(O)C(F)(F)F | -4.487
CCOc1ccc(C2SCC(=O)Nc3c2c(=O)[nH]n3C(C)C)cc1 (centres undefined) | 112
Cc1[nH]c2c(F)cccc2c1CC(=O)N1CCN(C2CCSCC2)CC1 | -2.752
CC(C)CN1CCCC2(CCN(c3ccccn3)C2)C1.O=C(O)C(F)(F)F (centres undefined) | 0.9995
O=C(O)C(F)(F)F.O=C(O)C(F)(F)F.O=C1N(c2ccsc2)CCC12CCCN(Cc1ccccn1)C2 (centres undefined) | 2.891
CCN1CCc2c(CNC(=O)c3nccn3C)cncc2C1.Cl.Cl.Cl | 11.07
COCCN1CCC12CCN(c1ncccn1)C2.O=C(O)C(F)(F)F (centres undefined) | -0.9151
Fc1cnc(N2CCN3C[C@H](Oc4cncnc4)C[C@H]3C2)nc1.O=C(O)C(F)(F)F.O=C(O)C(F)(F)F | 110.2
N#Cc1ccc(S(=O)(=O)NCCn2ccnc2)cc1Cl | -8.716
O=S1(=O)C[C@@H]2[C@H](C1)N(Cc1ncc[nH]1)CCN2Cc1cccnc1 | -2.711
CCCN1CCC2(Cc3ccccc3NC2=O)C1 (centres undefined) | -12.05
CCO[C@@H]1CC[C@H]2[C@H]1OCCN2Cc1ccoc1.O=C(O)C(F)(F)F | 96.95
CC(C)OC(=O)N1C[C@H]2CC[C@@H]1CN(Cc1cccnc1)C2 | -10.82
NC(=O)c1cnn2c1NCC(CNCC1(c3ccccc3)CCC1)C2 (centres undefined) | 92.2
CNc1cc(C2CCCNC2)nc(C)n1.Cl.Cl (centres undefined) | 69.51
CC(C)NC(=O)[C@H]1C[C@@H]2[C@@H](C1)OCCN2Cc1ccccn1.O=C(O)C(F)(F)F.O=C(O)C(F)(F)F | 2.364
CC(C)CNC(=O)N1C[C@H]2CCN[C@H]2C1 | -21.84

SMILES | Percent Effect [%]
Cn1ccnc1CN1CC2(CCN(Cc3ccncc3)C2)C1 | -5.589
O=C(c1cccc(-n2cnnn2)c1)N1CCC2(CC1)OCCO2 | 106.4
O=C(O)C(F)(F)F.O=C(O)C(F)(F)F.c1ccc(CO[C@@H]2C[C@H]3CN(c4ncccn4)CCN3C2)cc1 | 2.223
CN(C)CCNC(=O)[C@H]1C[C@H]2CN(c3ncccn3)C[C@H]2N1C.O=C(O)C(F)(F)F.O=C(O)C(F)(F)F.O=C(O)C(F)(F)F | -2.268
CSc1ncc(CN2C[C@H]3CC[C@@H]2CN(C2CCOCC2)C3)cn1 | -8.939
CN1CCN([C@@H]2CN(C(=O)c3ccnnc3)[C@@H]3CCCO[C@H]23)CC1 | -8.561
CC(C)n1[nH]c(=O)c2c1NC(=O)CSC2c1cccc(OCC(N)=O)c1 (centres undefined) | 107.3
Cc1noc(C)c1CN1CC[C@H]2OCC[C@@]2(C(=O)N2CCCO2)C1.O=C(O)C(F)(F)F | -1.065
N#Cc1ccc(N2CCC(OC3CCOCC3)CC2)cc1Cl | -7.664
CC(C)=CCN1C[C@H]2CC[C@@H]1CN(S(=O)(=O)c1cccnc1)C2 | -24.05
c1cnc(N2CCOCC3(CNCCO3)C2)nc1 (centres undefined) | -30.03
CCOCCN1C[C@@H]2CCCO[C@@H]2[C@H](NC(=O)c2cnoc2C)C1.O=C(O)C(F)(F)F | 102.3
CC[C@H](C)[C@@H](CO)NC(C)Cc1ccc(C)cc1 (some centres undefined) | 96.84
Fc1cnccc1CN1CCC2(CCNCC2)C1 | -4.399
Cl.Cl.Fc1ccc2c(c1)C1(CCNCC1)CC2NC1CC1 (centres undefined) | 108.3
CCC(C(=O)N1CCCSCC1)N1CCCC1=O (centres undefined) | 0.6755
Cc1ccc(CN2CCO[C@H]3[C@@H](OCc4cccnc4)CC[C@@H]32)o1.O=C(O)C(F)(F)F.O=C(O)C(F)(F)F | 111.1
CCc1noc(CC)c1CC(=O)N1CCCC(N2CCCCC2)C1 (centres undefined) | -13.04
CN(C)c1nccc(N2CCO[C@H]3CN(Cc4ccco4)C[C@H]32)n1 | 68.55
O=C1NC[C@H]2CN(Cc3ccccn3)CCN12 | -1.346
COCCNC(=O)C[C@@H]1COC[C@H]2CN(Cc3cccnc3)C[C@@H]12 | 116.3

SMILES | Percent Effect [%]
CC(C)N(C)Cc1cncc2c1CCN(Cc1ccoc1)C2.Cl.Cl.Cl | 91.96
Fc1cccc(CN2C[C@@H]3CN(c4ncccn4)C[C@@H]3C2)c1.O=C(O)C(F)(F)F.O=C(O)C(F)(F)F | 102.6
CC(C)=CCN1C[C@H]2CC[C@@H]1CN(C(=O)Cc1c(C)nc(C)[nH]c1=O)C2 | -7.395
CC(=O)C1(c2ccccc2)CCN(C(=O)C2CNCCO2)CC1 (centres undefined) | 2.674
Cc1nccc([C@@H]2C[C@@H]3CCN(Cc4cccs4)C[C@H]3O2)n1 | 0.9996
Cc1cccc(CN2CC3C[C@]3(NC(=O)c3ccco3)C2)n1 (some centres undefined) | -15.21
CC(C)CN1CC[C@@H]2[C@@H]1CCN2C(=O)N(C)C.O=C(O)C(F)(F)F | -11.1
Cn1cc(C2=CCN(CCCOc3ccc(C(N)=O)cc3)CC2)cn1 | -2.558
COCCN1CCN(Cc2ccncc2)[C@H]2CS(=O)(=O)C[C@H]21 | 0.5994
CC(C)N1CCC2(CC1)C(=O)N(c1cccnc1)c1ccc(F)cc12.Cl | -1.595
Fc1ccc(CN2CCO[C@H]3[C@H](Oc4ccccn4)CC[C@@H]32)cc1.O=C(O)C(F)(F)F.O=C(O)C(F)(F)F | -5.975
CC(Cn1ccnc1)NCc1csc2c1CCCC2 (centres undefined) | -4.512
CC(C)c1nc(N2CCN3CCCC3C2)c2cnn(C)c2n1 (centres undefined) | 18.47
O=C(O)C(F)(F)F.O=C(O)C(F)(F)F.c1ccc(CO[C@@H]2CN(Cc3nccs3)[C@@H]3COC[C@@H]32)nc1 | 102.5
Cc1nc(CC(=O)N2CCN(C(C)c3ccccc3F)CC2)cs1 (centres undefined) | -7.662
CC(C)c1cc(C(=O)N2CCN(C)[C@@H]3CS(=O)(=O)C[C@@H]32)no1 | -18.46
CCCS(=O)(=O)N1CCOC2(CCCN(Cc3ccccn3)C2)C1.O=C(O)C(F)(F)F (centres undefined) | 106.1
Cn1c(=O)n(C)c2cc(C3SCC(=O)Nc4ccsc43)ccc21 (centres undefined) | 27.99
CCN1C(=O)C2(CCCCC2)NC12CCSCC2 | -2.409
Cc1cccc(CN2CC[C@@H]3[C@@H]2CCN3Cc2cccs2)n1.O=C(O)C(F)(F)F.O=C(O)C(F)(F)F | 102.2
Cc1cc(NC2CC3(CCN(Cc4ncccc4F)C3)C2)ncn1 (centres undefined) | 100.5
